Screen size: about 5,500 compounds; about 2,000 (36%) were called active. About 18% were inconclusive and are not listed. Cut-off read from the data, not from the text of the source: active = normalized growth mostly below about 0.91 (no sharp cut-off); inconclusive = no clear call, values can overlap the other calls; inactive = mostly above about 0.92. The list shows a part of the results.
Assay: chemical genetic growth profiling, strain panel (AID 1159580);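 note: tested at 20 µM; growth read once vehicle control cultures reached saturation at 30 °C; 1 = growth at the plate median or of vehicle wells; lower values mean less growth of the strain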
Settings: S. cerevisiae deletion strains, growth OD

Measured: normalized growth

O=C(O)c1cc(=O)c2ccccc2o1
inactive: locus YAL021C, strain ccr4, stronger effect = lower value 1.01 | locus YAL026C, strain drs2, stronger effect = lower value 0.984 | locus YAL030W, strain snc1, stronger effect = lower value 0.971 | locus YBL061C, strain skt5, stronger effect = lower value 0.974 | locus YBR009C, strain hhf1, stronger effect = lower value 0.989 | locus YBR023C, strain chs3, stronger effect = lower value 0.982 | locus YBR171W, strain sec66, stronger effect = lower value 0.965 | locus YBR231C, strain swc5, stronger effect = lower value 0.982 | locus YBR279W, strain paf1, stronger effect = lower value 0.981 | locus YCL011C, strain gbp2, stronger effect = lower value 0.988 | locus YCL016C, strain dcc1, stronger effect = lower value 0.995 | locus YCL061C, strain MRC1, stronger effect = lower value 0.979 | locus YCL069W, strain vba3, stronger effect = lower value 0.99 | locus YCR088W, strain abp1, stronger effect = lower value 0.973 | locus YDL005C, strain med2, stronger effect = lower value 0.967 | locus YDL040C, strain nat1, stronger effect = lower value 0.98 | locus YDR001C, strain nth1, stronger effect = lower value 0.972 | locus YDR069C, strain doa4, stronger effect = lower value 0.966 | locus YDR137W, strain rgp1, stronger effect = lower value 0.971 | locus YDR159W, strain sac3, stronger effect = lower value 1 | locus YDR195W, strain ref2 0.916 | locus YDR297W, strain sur2, stronger effect = lower value 0.983 | locus YDR334W, strain swr1, stronger effect = lower value 0.976 | locus YDR335W, strain msn5, stronger effect = lower value 0.986 | locus YDR392W, strain spt3, stronger effect = lower value 1.02 | locus YEL003W, strain gim4, stronger effect = lower value 0.983 | locus YEL037C, strain rad23, stronger effect = lower value 0.973 | locus YEL061C, strain CIN8 (second series), stronger effect = lower value 0.97 | locus YER015W, strain faa2, stronger effect = lower value 0.99 | locus YER016W, strain bim1, stronger effect = lower value 0.984 | locus YER111C, strain swi4, stronger effect = lower value 0.972 | locus YER155C, strain BEM2 (second series), stronger effect = lower value 0.936 | locus YFR010W, strain ubp6, stronger effect = lower value 0.976 | locus YGL167C, strain pmr1, stronger effect = lower value 0.973 | locus YGL173C, strain kem1, stronger effect = lower value 0.975 | locus YGL227W, strain vid30, stronger effect = lower value 0.968 | locus YGL240W, strain doc1, stronger effect = lower value 0.96 | locus YGL253W, strain hxk2, stronger effect = lower value 0.992 | locus YHR013C, strain ard1, stronger effect = lower value 0.978 | locus YHR027C, strain rpn1, stronger effect = lower value 0.977 | locus YHR030C, strain SLT2, stronger effect = lower value 1.03 | locus YHR079C, strain IRE1, stronger effect = lower value 1.02 | locus YHR142W, strain chs7, stronger effect = lower value 0.983 | locus YJL092W, strain hpr5, stronger effect = lower value 0.98 | locus YJL095W, strain BCK1 (second series), stronger effect = lower value 0.97 | locus YJL095W, strain BCK1, stronger effect = lower value 1.03 | locus YJL115W, strain asf1, stronger effect = lower value 0.979 | locus YJL129C, strain trk1, stronger effect = lower value 0.95 | locus YJL154C, strain vps35, stronger effect = lower value 0.952 | locus YJL164C, strain tpk1, stronger effect = lower value 0.98 | locus YJL166W, strain qcr8, stronger effect = lower value 0.97 | locus YJR066W, strain TOR1, stronger effect = lower value 0.956 | locus YKL160W, strain elf1, stronger effect = lower value 0.987 | locus YKR026C, strain gcn3, stronger effect = lower value 0.971 | locus YKR091W, strain srl3, stronger effect = lower value 0.972 | locus YLL001W, strain dnm1, stronger effect = lower value 0.957 | locus YLL026W, stronger effect = lower value 0.969 | locus YLL041C, strain sdh2, stronger effect = lower value 0.972 | locus YLR027C, strain aat2, stronger effect = lower value 0.979 | locus YLR113W, strain HOG1, stronger effect = lower value 1.05 | locus YLR221C, strain rsa3, stronger effect = lower value 1 | locus YLR258W, strain gsy2, stronger effect = lower value 0.985 | locus YLR262C, strain YPT6 (second series), stronger effect = lower value 0.986 | locus YLR320W, strain mms22, stronger effect = lower value 0.991 | locus YLR342W, strain FKS1, stronger effect = lower value 0.983 | locus YLR357W, strain rsc2, stronger effect = lower value 0.975 | locus YLR370C, strain arc18, stronger effect = lower value 0.974 | locus YLR384C, strain iki3, stronger effect = lower value 0.976 | locus YML120C, strain ndi1, stronger effect = lower value 0.958 | locus YMR058W, strain fet3, stronger effect = lower value 0.984 | locus YMR125W, strain sto1, stronger effect = lower value 0.95 | locus YMR129W, stronger effect = lower value 0.981 | locus YMR205C, strain PFK2, stronger effect = lower value 0.969 | locus YMR231W, strain pep5, stronger effect = lower value 0.949 | locus YNL071W, strain lat1, stronger effect = lower value 0.988 | locus YNL183C, strain NPR1, stronger effect = lower value 0.949 | locus YNL209W, strain ssb2, stronger effect = lower value 1.03 | locus YNL248C, strain rpa49, stronger effect = lower value 0.968 | locus YNL322C, strain KRE1 (second series), stronger effect = lower value 0.953 | locus YNR049C, strain mso1, stronger effect = lower value 0.982 | locus YOR001W, strain rrp6, stronger effect = lower value 0.983 | locus YOR070C, strain gyp1, stronger effect = lower value 0.985 | locus YOR080W, strain dia2, stronger effect = lower value 0.971 | locus YOR083W, strain WHI5, stronger effect = lower value 0.982 | locus YOR106W, strain vam3, stronger effect = lower value 0.972 | locus YOR231W, strain MKK1, stronger effect = lower value 1.07 | locus YOR265W, strain rbl2, stronger effect = lower value 0.976 | locus YOR270C, strain vph1, stronger effect = lower value 0.962 | locus YOR290C, strain snf2, stronger effect = lower value 1 | locus YPL051W, strain arl3, stronger effect = lower value 0.983 | locus YPL078C, strain atp4, stronger effect = lower value 0.975 | locus YPL106C, strain sse1, stronger effect = lower value 0.988 | locus YPL240C, strain hsp82, stronger effect = lower value 0.994 | locus YPL256C, strain CLN2, stronger effect = lower value 1.03

From PubChem BioAssay AID1159580 (chemical genetic matrix, 2015)
